Results taken from PubChem BioAssay (Tox21).
Records with an inconclusive call do not appear. Active and inactive are the calls of the source. Unless noted, the call rests on the fitted dose curve; in most records, active means well fitted curve in the direction sought with a large enough effect in the repeat runs; inconclusive means weak or mixed curves; inactive means no such curve, though single readings can be large; an effect the other way counts as inactive or inconclusive.

Experiments:
[1] = A CellTox Green Cytotoxicity Assay to monitor cytotoxicity in HepG2 cells - 8 hour (AID 1224890); further: nearly all actives have a fitted effect of over 45% in size
How it was run: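 Fluorescent DNA-binding dye, 600 HepG2 cells/well, 5 h preincubation then compound in DMSO; same plates read at 0–40 h, 37 C.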

[2] = qHTS assay to identify small molecule antagonists of the estrogen receptor alpha (ER-alpha) signaling pathway using the BG1 cell line in the presence of 0.1 nM 17-beta-estradiol - cell viability counter screen (AID 1259241); further: nearly all actives have a fitted effect of over 40% in size
How it was run: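 Viability in VM7Luc4E2 cells after 22 hr compound exposure under 0.1 nM 17beta-estradiol stimulation, by CellTiter-Fluor.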

[3] = qHTS assay to identify small molecule antagonists of the androgen receptor (AR) signaling pathway using the MDA cell line in the presence of 0.5 nM R1881 - cell viability counter screen (AID 1259242); further: nearly all actives have a fitted effect of over 45% in size
How it was run: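 Human breast carcinoma MDA-kb2 cells, cultured without CO2, receive compounds alongside 0.5 nM (final) R1881 agonist. After 16 hr at 37C, viability is taken as live-cell protease signal.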

[4] = molecular target: Estrogen receptor (Homo sapiens) (UniProt P03372); assay: qHTS assay to identify small molecule antagonists of the estrogen receptor alpha (ER-alpha) signaling pathway using the BG1 cell line in the presence of 0.1 nM 17-beta-estradiol (AID 1259244); further: nearly all actives have a fitted effect of over 50% in size
Sequence of Estrogen receptor (Homo sapiens) (P03372 whole entry, looked up): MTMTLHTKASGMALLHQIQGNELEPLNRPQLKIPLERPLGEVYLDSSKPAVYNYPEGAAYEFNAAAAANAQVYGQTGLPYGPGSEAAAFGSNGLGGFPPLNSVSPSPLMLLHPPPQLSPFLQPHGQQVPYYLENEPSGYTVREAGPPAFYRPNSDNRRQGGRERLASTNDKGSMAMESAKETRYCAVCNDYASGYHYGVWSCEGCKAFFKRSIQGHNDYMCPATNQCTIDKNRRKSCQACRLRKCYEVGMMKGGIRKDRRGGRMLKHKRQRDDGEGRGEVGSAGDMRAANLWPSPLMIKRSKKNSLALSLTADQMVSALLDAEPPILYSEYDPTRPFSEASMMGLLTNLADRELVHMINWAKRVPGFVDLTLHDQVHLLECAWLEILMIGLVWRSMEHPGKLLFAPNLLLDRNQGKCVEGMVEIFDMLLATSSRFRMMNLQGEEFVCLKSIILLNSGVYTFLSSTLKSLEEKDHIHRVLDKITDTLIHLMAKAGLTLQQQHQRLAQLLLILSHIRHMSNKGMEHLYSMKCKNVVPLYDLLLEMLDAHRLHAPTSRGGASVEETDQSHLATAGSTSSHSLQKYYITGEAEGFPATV
How it was run: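 Seeding of stripped-serum-adapted VM7Luc4E2 cells, 24 h attachment, compound transfer, then 0.1 nM final 17beta-estradiol; after 22 h incubation, ONE-Glo reagent and luminescence reading.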

[5] = qHTS assay to identify small molecule HDAC inhibitors (AID 1259364);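 further: wild-type HCT-116 cells with endogenous class I/II HDAC activity; top concentration of the series differs between compounds; nearly all actives have a fitted effect of over 45% in size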
How it was run: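 After a 2 hr compound incubation (37C, 5% CO2), HCT-116 cells seeded at 1,500/well the day before received HDAC-Glo reagent; signal read as luminescence after 30 min at room temperature.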

[6] = qHTS assay to identify small molecule HDAC inhibitors - cell viability counter screen (AID 1259365); further: series mostly up to about 92 µM; nearly all actives have a fitted effect of over 50% in size
How it was run: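 Cytotoxicity was gauged in wild-type HCT-116 cells after a brief 2hr treatment with DMSO-dissolved compounds at 37C and 5% CO2, using CellTiter-Glo luminescence developed for 30min at room temperature.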

[7] = qHTS assay to identify small molecule agonists of the sonic hedgehog signaling (Shh) pathway - cell viability counter screen (AID 1259366); further: nearly all actives have a fitted effect of over 50% in size
How it was run: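 Stable Gli1-Luc NIH/3T3 clone, 2,000 cells/well. Compound exposure 24hr at 37C. Read-out: CellTiter-Fluor fluorescence.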

[8] = qHTS assay to identify small molecule antagonists of the sonic hedgehog signaling (Shh) pathway - cell viability counter screen (AID 1259367); further: nearly all actives have a fitted effect of over 55% in size
How it was run: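 CellTiter-Fluor signal in conditioned medium-stimulated 3T3 Gli1-Luc cells, 23 hr compound exposure, 37C.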

[9] = qHTS assay to identify small molecule agonists of the sonic hedgehog signaling (Shh) pathway (AID 1259368; calls by dose curve;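 further: NIH/3T3-derived 3T3Gli1-Luc cells carrying a stable Gli1-driven firefly luciferase reporter; series mostly up to about 92 µM; nearly all actives have a fitted effect of over 15% in size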)
How it was run: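 Stable NIH/3T3 Gli1-Luc reporter clone; 24 hr cpd exposure after a 4 hr settling period; luminescence endpoint.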

[10] = molecular target: Estrogen receptor beta (Homo sapiens) (UniProt Q92731); assay: qHTS assay to identify small molecule agonists of the estrogen receptor beta (ER-beta) signaling pathway (AID 1259377; active means well fitted activation curve with a large enough effect in the signal ratio in the repeat runs, not every such curve was filed as active; the % refers to the signal ratio)
Sequence of Estrogen receptor beta (Homo sapiens) (Q92731 whole entry, looked up): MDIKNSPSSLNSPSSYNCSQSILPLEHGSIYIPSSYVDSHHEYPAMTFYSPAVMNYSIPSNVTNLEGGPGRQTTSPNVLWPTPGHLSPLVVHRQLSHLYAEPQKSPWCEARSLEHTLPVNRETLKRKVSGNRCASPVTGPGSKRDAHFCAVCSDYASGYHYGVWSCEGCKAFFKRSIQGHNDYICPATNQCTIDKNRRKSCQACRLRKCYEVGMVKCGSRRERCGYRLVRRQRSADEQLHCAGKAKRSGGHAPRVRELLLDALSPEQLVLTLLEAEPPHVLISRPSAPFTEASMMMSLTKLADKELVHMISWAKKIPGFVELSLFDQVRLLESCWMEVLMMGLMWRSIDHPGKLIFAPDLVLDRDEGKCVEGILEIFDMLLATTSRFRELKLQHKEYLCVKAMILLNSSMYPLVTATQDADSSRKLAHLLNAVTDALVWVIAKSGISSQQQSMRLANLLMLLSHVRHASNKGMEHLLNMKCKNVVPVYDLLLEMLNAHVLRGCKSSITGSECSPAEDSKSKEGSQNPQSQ
How it was run: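 Measured by fluorescence intensity from a B/G FRET beta-lactamase substrate (2 h, room temperature) in ER-beta-UAS-bla HEK293T cells treated with DMSO-dissolved compounds for 16 hr at 37C and 5% CO2.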

[11] = qHTS assay to identify small molecule agonists of the androgen receptor (AR) signaling pathway in the presence of an antagonist - cell viability counter screen (AID 1259379);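 further: MDA-kb2 human breast cancer cells carrying an MMTV luciferase reporter; series mostly up to about 92 µM; nearly all actives have a fitted effect of over 25% in size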
How it was run: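 Counter screen for cell viability run in parallel with the AR agonist-mode luciferase assay. MDA-kb2 cells were co-treated with nilutamide (3.0uM final) and compounds, then incubated 16 hr at 37C, and CellTiter-Fluor fluorescence was measured.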

[12] = molecular target: Estrogen receptor (Homo sapiens) (UniProt P03372); assay: qHTS assay to identify small molecule agonists of the estrogen receptor alpha (ER-alpha) signaling pathway in the presence of an antagonist (AID 1259383; calls by dose curve; further: top concentration of the series differs between compounds; nearly all actives have a fitted effect of over 15% in size)
How it was run: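 ER-alpha agonism measured under antagonist challenge: 10.0nM ICI-182,780 (final) plus compound, 15 concentrations, 22hr, VM7Luc4E2 ERE-luciferase cells. Read by luminescence.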

[13] = qHTS assay to identify small molecule antagonists of the sonic hedgehog signaling (Shh) pathway (AID 1259369; calls by dose curve; further: nearly all actives have a fitted effect of over 45% in size; further: potency means the concentration at half of the fitted maximal effect)
How it was run: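 Gli1 transcriptional reporter (firefly Luc) in NIH/3T3 background, conditioned-medium activated. 24hr exposure, luminescence endpoint.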

[14] = qHTS assay to identify small molecule agonists of the estrogen receptor beta (ER-beta) signaling pathway - cell viability counter screen (AID 1259380); further: nearly all actives have a fitted effect of over 30% in size
How it was run: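 In this qHTS counter screen, HEK293T cells carrying an ER-beta/UAS beta-lactamase reporter, grown in 2% charcoal-stripped FBS, received compound for 16 hr; ATP-based CellTiter-Glo luminescence was then read after 30 min at room temperature.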

[15] = qHTS assay to identify small molecule antagonists of the estrogen receptor beta (ER-beta) signaling pathway - cell viability counter screen (AID 1259382);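 further: HEK293T cells carrying ER-beta-UAS-bla reporter stimulated with estradiol; series mostly up to about 92 µM; nearly all actives have a fitted effect of over 55% in size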
How it was run: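 HEK293T ER-beta-UAS-bla, 2% charcoal-stripped FBS; compounds + 1nM E2 16 hr 37C; CellTiter-Glo luminescence, 30 min RT.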

[16] = qHTS assay to identify small molecule agonists or antagonists of the thyroid stimulating hormone receptor (TSHR) signaling pathway - wild type cell line counter screen (AID 1259384; calls by dose curve)
How it was run: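 Counter screen in untransfected Hek293: compounds (15-point titration, triplicate) plus phosphodiesterase inhibitor Ro20-1724 added after 18 h plating; 30 min RT. Intracellular cAMP via competitive d2/cryptate immunoassay, 1 h incubation.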

[17] = molecular target: Estrogen receptor beta (Homo sapiens) (UniProt Q92731); assay: qHTS assay to identify small molecule antagonists of the estrogen receptor beta (ER-beta) signaling pathway (AID 1259378; active means well fitted inhibition curve with a large enough effect in the signal ratio in the repeat runs, not every such curve was filed as active; the % refers to the signal ratio; further: potency means the concentration at half of the fitted maximal effect)
How it was run: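 Antagonist mode: compounds added to beta-lactamase reporter HEK293T ER-beta-UAS cells stimulated with E2 (1nM final), 16 hr at 37C. LiveBLAzer B/G FRET substrate, 2 hours room temperature, fluorescence read-out.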

Measured: Potency

O=C(O)Cc1cc(I)c(Oc2cc(I)c(O)c(I)c2)c(I)c1
not listed: [13] | [14] | [15] | [16] | [17]
inactive: all other assays above

CN(C)C(=O)Nc1ccccc1
not listed: [17]
inactive: all other assays above

CCCCCCC(CCCCCCCCCCC(=O)OCC(COC(C)=O)OC(C)=O)OC(C)=O (stereo not drawn)
active: [13] 1.06 µM
inactive: all other assays above

C=C(C)C(=O)NCCC[N+](C)(C)C
not listed: [10] | [13] | [17]
inactive: all other assays above

CC(C)(O)Cc1ccccc1
not listed: [17]
inactive: all other assays above

NCCN1CCNC1=O
not listed: [10] | [17]
inactive: all other assays above

Cc1ccc(Nc2ccc(O)c3c2C(=O)c2ccccc2C3=O)cc1
not listed: [10] | [11] | [16] | [17]
inactive: all other assays above

CC(C)COC(=O)c1ccccc1O
not listed: [10] | [17]
inactive: all other assays above

C/C=C1\C(=O)C[C@H]2[C@@H]3CCC4=CC(=O)CC[C@]4(C)[C@H]3CC[C@]12C
active: [13] 5.99 µM | [17] 26.8 µM
not listed: [7] | [16]
inactive: all other assays above
